# Test results published in PubChem BioAssay AID624173 (National Center for Advancing Translational Sciences (NCATS), 2012).
# Among all 410,000 compounds or so, about 490 (0.12%) were called active. About 1% were inconclusive and are not listed. The list comes from a sample in which actives are over-represented; it also holds similar structures and randomly drawn compounds. A number with no mark means an inactive call. The call rests on the fitted dose curve; in most records, active means well fitted inhibition curve with a large enough effect; inconclusive means small, poorly fitted or top-dose-only effect; inactive means flat fitted curve, though single readings scatter.
# Molecular target: pyruvate kinase (Trypanosoma brucei) (UniProt Q57TT1)
# Assay: qHTS of Trypanosoma Brucei Inhibitors; further: nearly all actives have a fitted effect of over 50% in size
# Settings: TbPYK enzyme, Kinase-Glo Plus ATP luminescence, 45 min; series mostly up to 76.8 µM; activity, negative = inhibition: at the top concentration
# Excerpt: Members of the Trypanosomatidae family of parasitic protozoans cause a spectrum of diseases throughout the tropical and subtropical world. Sleeping sickness, caused by two subspecies of Trypanosoma brucei, is endemic to areas of sub-Saharan Africa, while Chagas' disease, a manifestation of Trypanosoma cruzi infection, is prevalent throughout Central and South America. In addition, many species of Leishmania are responsible for a range of cutaneous and visceral diseases, causing ulcers, destructive lesions and kalaazar, a lethal infection of the viscera. These diseases cause severe public health and economic burdens on populations that are often already caught in a tragic cycle of poverty, poor nutrition and disease. Collectively, parasites of the trypanosomatid family infect 30 million people worldwide (~500 million live in endemic areas), and account for ~130K deaths annually. Existing treatments have developed little in the past 50 years, and suffer from toxicity, poor efficacy and resistance; the goal of this project is to develop lead drugs that will be suitable for entry into pre-clinical trials.
# Glycolysis in axenically cultured T. cruzi, representing the intracellular pathogenic stage, is also essential for these parasites. {Engel, 1987} This project aims to discover and optimize selective inhibitors of the glycolytic enzyme pyruvate kinase (PYK) from Trypanosoma brucei, the parasite that causes sleeping sickness. […] Trypanosomatid PYKs show significant differences from their human counterparts including only 47-50% sequence identity and different allosteric and activation properties.{Callens, 1992} To this end, a qHTS was done against the MLSMR to discover inhibitors.
# NIH Molecular Libraries Probe Production Network [MLPCN]
# NIH Chemical Genomics Center [NCGC]
# PI Name: Malcolm Walkinshaw, University of Edinburgh
# 2 uL of TbPYK/substrate buffer (columns 1-3, 5-48) are dispensed into Greiner white solid bottom 1536-well assay plates; column 4 receives only TEA buffer as 0x TbPYK controls. Compounds are then transferred via Kalypsys pin tool equipped with 1536-pin array (10 nL slotted pins, V&P Scientific, San Diego, CA). Following addition of compound, 2 uL of ADP (130 uM final concentration, all columns) is added to initiate the reaction. The plates are then incubated at room temperature for 45 minutes. Kinase-Glo Plus reagent is added (3 uL) and plates incubated for 10 minutes, before being transferred to a ViewLux high-throughput CCD imager (PerkinElmer) wherein single end-point measurements of luminescence are acquired using a clear filter. All reagents are diluted in an assay buffer consisting of 50 mM TEA (pH 7.2), 100 mM KCl, 10 mM MgCl2, 0.05% BSA and 0.01% Tween-20.
# All screening operations will be performed on a fully integrated robotic system (Kalypsys, San Diego, CA) containing one RX-130 and two RX-90 anthropomorphic robotic arms (Staeubli, Duncan, SC). Library plates will be screened starting from the lowest and proceeding to the highest concentration. Vehicle-only plates, with DMSO being pin-transferred to columns 5-48, will be inserted uniformly at the beginning and the end of each library in order to monitor and record any shifts in the background, which can be affected by reagent dispensers or loss in enzyme activity over time. Screening data will be corrected, normalized, and concentration-effect relationships will be derived by using publicly-available curve fitting algorithms developed in-house (http://ncgc.nih.gov/pub/openhts).
# On the % scale 0 is the no-effect control and ±100 the full control effect; potency means the concentration at half of the fitted maximal effect.
Structure (SMILES),"activity, negative = inhibition",Potency
Cc1cc(-c2csc(N)n2)c(C)n1-c1ccccc1,-11.5%,
O=C(c1cc(C(F)(F)F)cc(C(F)(F)F)c1)N1CCC2(CCCN(Cc3ccncc3)C2)CC1,5.95%,
CCc1cc(-c2n[nH]c(=S)n2CC(C)C)cs1,,3.16 µM (active)
Cc1ccc(Cc2c(-c3ccco3)nc3ccc(Cl)cn23)cc1,,22.4 µM (active)
O=C(N/N=C/c1ccc([N+](=O)[O-])o1)c1cc([N+](=O)[O-])cc([N+](=O)[O-])c1O,-7.27%,
C[C@]12CCC3[C@@H](CCC4=CC(=O)CC[C@@]43C)C1CCC2OC(=O)CCc1ccccc1 (stereo partly specified),-5.47% [at 157 µM],
CC(=O)N1CCC2(CCCN(Cc3ccc(C#N)cc3)C2)CC1,4.17%,
C/C=C/C=N/NC(=O)c1ccncc1,6.94%,
COC(=O)N1CCC2(CCCN(c3ccncc3)C2)CC1,-0.191%,
CC[N+]1(CCOC(=O)C(O)(c2ccccc2)c2ccccc2)CCCCC1,4.87%,
O=C(c1ncn2c1c(=O)[nH]c1ccccc12)N1CCc2ccccc2C1,-0.741%,
O=c1c2ccccc2nc(-c2ccccc2)n1-c1ccccn1,3.13%,
Cn1cccc1C(=O)N1CCC[C@@]2(CCN(Cc3nccs3)C2)C1,-6.25%,
c1ccc(N2CC[C@@]3(CCCNC3)C2)nc1,-8.65%,
O=c1c(-c2ccc(F)cc2)nc2cnc(N3CCOCC3)nc2n1-c1ccccc1,-2.78%,
CCOc1ccc(N(Cc2ccccc2)C(=O)c2nc(S(C)(=O)=O)ncc2Cl)cc1,-5.03%,
CCC(C)C1OC2(C=CC1C)CC1CC(C/C=C(/C)C(OC3CC(OC)C(OC4CC(OC)C(NC(C)=O)C(C)O4)C(C)O3)C(C)/C=C\C=C3\COC4C(O)C(C)=CC(C(=O)O1)C34O)O2 (stereo unspecified),-0.993%,
CCOc1ccc(N2C(=O)/C(=C/c3ccc(C)o3)N(C)C2=S)cc1,,28.2 µM (active)
CS(=O)(=O)N1CCC2(CC1)CN(c1ccncc1)C2,0.147%,
c1ccc2sc(SNC3CCCCC3)nc2c1,-21.1%,
CC(C)(O)c1ccccc1CC[C@H](SCC1(CC(=O)O)CC1)c1cccc(/C=C/c2ccc3ccc(Cl)cc3n2)c1,10.6%,
COc1cccc(Nc2ncc3ncc(=O)n(C4CC4)c3n2)c1,-1.66%,
O=C1c2c(O)cccc2[C@@H]([C@@H]2O[C@H](CO)[C@@H](O)[C@H](O)[C@H]2O)c2cc(CO)cc(O)c21,-15.8%,

Structure (SMILES),"activity, negative = inhibition",Potency
CCC(C)[C@@H](N)C(=O)O (stereo partly specified),-1.56%,
CC1(C)NC(=O)N(CC(=O)Nc2ccc(-c3ccccc3)cc2)C1=O,-7.35%,
COc1cc(C[C@H](C)N)c(OC)cc1Br,-1.96% [at 157 µM],
CS(=O)(=O)N1CCC2(CCN(c3ccncc3)CC2)CC1,-6.52%,
CC(=O)O[C@]1(C(C)=O)CC[C@@H]2[C@@H]3C=C(C)C4=CC(=O)CC[C@@]4(C)[C@H]3CC[C@]21C,0% [at 33.2 µM],
CCCCC(=O)OCC(=O)[C@H]1[C@H](C)C[C@@H]2[C@@H]3C[C@@H](F)C4=CC(=O)C=C[C@]4(C)[C@@]3(F)[C@@H](O)C[C@@]21C,-6.95%,
CC(C)NC(=O)N1CC[C@@]2(CCCN(C(=O)c3cccc(F)c3)C2)C1,5.23%,
Cc1nnc(SCC(=O)NNC(=O)c2ccc(Cl)cc2)n1CC1CCCO1 (stereo unspecified),-19.4%,
CC1(C)OC2CC(=O)OC[C@@]23C1CC(=O)[C@]1(C)C3CC[C@@]2(C)C(c3ccoc3)OC(=O)C3O[C@@]321 (stereo partly specified),4.76%,
CCOC(=O)c1c(NC(=O)CSc2cn(CCNC(=O)c3cccc(C(F)(F)F)c3)c3ccccc23)sc2c1CCC2,0.688%,
CCC(=O)N1CCc2cc(Br)cc(S(=O)(=O)Nc3ccc(C)cc3C)c21,1.76%,
Cn1c(=O)c(-c2ccccc2)nc2cnc(N3CCNCC3)nc21,0%,
CCCCCCCCCCCCCCCCO,-2.03%,
O=P(O)(O)OC[C@H](O)CO,-9.47%,
CC(C)NC(=O)N1CC[C@@]2(CCCN(C(=O)c3cccn3C)C2)C1,6.56%,
O=S(=O)(O)C(F)(F)C(F)(F)C(F)(F)C(F)(F)F,6.2% [at 157 µM],
N#Cc1cccc(-c2nc3cnc(N4CCNCC4)nc3n(C3CC3)c2=O)c1,-13.9%,
CC(O)COc1ccccc1 (stereo unspecified),3.14%,
CN1C(=O)C[C@H](c2ccccc2)C1=O,-4.61%,
OCC(CO)NC1C[C@](O)(CO)[C@@H](O)[C@H](O)[C@H]1O (stereo partly specified),-1.52%,
c1csc(CN2CCCC3(CCNCC3)C2)n1,-3.6%,
c1ccc(Cc2c(-c3ccco3)nc3c4ccccc4ccn23)cc1,-13.3%,
Cc1ccnc(SC2CC(=O)N(c3ccccc3)C2=O)n1 (stereo unspecified),-4.81%,
